RE007 growth inh = qHTS Assay for Inhibitors of the HIV-1 protein Vpr; S. pombe RE007 Vpr strain, BacTiter-Glo ATP luminescence, 24 h; Potency, µM (top dose mostly 92.2 µM), usual class: inhibitors; actives 0.21% (n = 360,000); active means well fitted falling curve with a large enough effect; inconclusive means small, poorly fitted or top-dose-only effect; inactive means no such curve, though single readings can be large or run the other way; further: nearly all actives have a fitted effect of over 50% in size
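Fission yeast strain RE007, carrying one chromosomally integrated HIV-1 vpr copy, was seeded at OD 0.01 in PMG+AL medium with 23 nL pinned compound. After 24 h at 30 °C and 99% humidity, viability was read by BacTiter-Glo luminescence.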
Shiga toxin inh = A qHTS for Small Molecule Inhibitors of Shiga Toxin | Vero cells, Shiga toxin protein synthesis inhibition reporter | inhibition, % at 38.7 µM | actives 9.2% (n = 290,000) | AID 2315, 2010; in the data active means inhibition mostly above about 28%, no sharp cut-off; inactive means mostly below about 43%
Cycloheximide cs = Cycloheximide Counterscreen for Small Molecule Inhibitors of Shiga Toxin; actives 12% (n = 300,000); max response, %; cell reporter, cycloheximide protein synthesis inhibition counterscreen; in the data active means max response mostly above about 13%, no sharp cut-off; inactive means mostly below about 14%; further: read at 38.3 µM for the half of the compounds with a filed dose
FBPA Giardia inh = qHTS Assay for Inhibitors of Fructose-1,6-bisphosphate Aldolase from Giardia Lamblia; Potency, µM (top dose mostly 59.6 µM), most hits filed as inhibitors; AID 2451, 2010; actives 0.71% (n = 290,000); purified Giardia FBPA; A8B2U2; further: nearly all actives have a fitted effect of over 55% in size
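40 nM FBPA preincubated 10 min at RT with compound (up to 57.5 uM final), then substrate plus GAPDH/TPI/NAD/arsenate coupling and diaphorase/resazurin added. Fluorescence read after 20 min at RT, 525/598 nm.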
LmPK inh = qHTS Assay for Inhibitors of Leishmania Mexicana Pyruvate Kinase (LmPK). Q27686. purified LmPK, Kinase-Glo ATP luminescence, 1 h. Potency, µM (series often up to 57.5 µM), hits mostly inhibitors. actives 0.37% (n = 290,000). AID 1721, 2009
Target sequence (Q27686 whole entry, looked up): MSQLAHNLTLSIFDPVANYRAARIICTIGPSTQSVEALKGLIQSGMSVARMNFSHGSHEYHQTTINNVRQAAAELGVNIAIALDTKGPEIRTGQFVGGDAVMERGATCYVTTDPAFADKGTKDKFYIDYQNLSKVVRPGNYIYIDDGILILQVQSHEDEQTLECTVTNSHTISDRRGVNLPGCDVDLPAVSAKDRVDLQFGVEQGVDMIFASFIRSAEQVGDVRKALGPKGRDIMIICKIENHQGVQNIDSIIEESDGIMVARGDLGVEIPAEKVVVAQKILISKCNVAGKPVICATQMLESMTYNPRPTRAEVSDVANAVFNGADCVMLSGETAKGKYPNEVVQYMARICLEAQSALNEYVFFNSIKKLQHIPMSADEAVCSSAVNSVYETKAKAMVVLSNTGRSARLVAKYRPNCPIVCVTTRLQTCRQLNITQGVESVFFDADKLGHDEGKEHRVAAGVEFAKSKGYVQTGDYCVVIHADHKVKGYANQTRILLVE
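0.1 nM LmPK, 0.5 mM PEP, 0.1 mM ADP; 50 mM imidazole pH 7.2, 7 mM MgCl2, 50 mM KCl; 1 h RT. Kinase-Glo luminescence readout, normalized to no-enzyme (full inhibition) and uninhibited wells.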
Tb PYK inh = qHTS of Trypanosoma Brucei Inhibitors; pyruvate kinase (Trypanosoma brucei), Q57TT1; TbPYK enzyme, Kinase-Glo Plus ATP luminescence, 45 min; actives 0.12% (n = 410,000); Potency, µM (series often up to 76.8 µM), most hits filed as inhibitors; AID 624173, 2012; further: nearly all actives have a fitted effect of over 50% in size
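Readout: single end-point luminescence (Kinase-Glo Plus, 10 min). Reaction conditions were TbPYK/substrate plus 130 uM ADP, 45 min at RT, pH 7.2 TEA buffer. No-enzyme wells served as controls, and data were normalized before concentration-response fitting.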
A number is an active result; n = inactive; u = inconclusive; x = not tested or not shown; + = active, no number; ! = not confirmed by another sample; [ ] = another dose, or the depositor's remark. Many of the other results were omitted from the sample, so hits are more common in it than they were. Unless noted, the call rests on the fitted dose curve; in most records, active means well fitted curve in the direction sought with a large enough effect; inconclusive means small, poorly fitted or top-dose-only effect, or another doubt; inactive means no such curve, though single readings can be large; an effect the other way counts as inactive or inconclusive.

SMILES	RE007 growth inh	Shiga toxin inh	Cycloheximide cs	FBPA Giardia inh	LmPK inh	Tb PYK inh
Cc1ccc2nc(SCC(=O)c3c[nH]c4ccccc34)[nH]c2c1	n	71	n	n	n	n
CCOC(=O)c1cc(-c2ccccc2)sc1NC(=O)c1ccc(OC)cc1	n	n	n	n	n	n
O=C(Nc1ncc(Cc2cccc(Cl)c2)s1)C1=NCCN1	n	n	n	x	n	n
O=C(CNC(=O)c1ccccc1)OCc1nc2ccccc2s1	n	49	42	n	n	n
COc1cc2nc(SCc3cccc(Cl)c3)n3nc(CCn4nc(C)cc4C)nc3c2cc1OC	x	x	x	x	x	n
COc1ccccc1C(=O)Nc1ccccc1SC(=O)c1ccccc1OC	n	72	26	n	n	n
Clc1c(CSc2nc3ccccc3o2)nc2ccccn12	x	n	33	n	n	n
Cc1ccc2nc(NC(=O)c3ccc(Cn4cc(Cl)cn4)o3)sc2c1	n	n	33	n	n	n
Cc1ccc(C(=O)c2cn(Cc3cccc(F)c3)c3nc(C)ccc3c2=O)cc1	x	x	x	x	x	n
Cc1ccc(NC(=O)CCC(=O)NNC(=O)c2cccs2)cc1C	n	n	n	n	n	n
C[C@H]1Cc2c(COc3ccccc3)nc3c(c2CO1)CN(S(=O)(=O)c1ccc(C#N)cc1)CC3	x	x	x	n[12.9 µM]	n[11.5 µM]	x
CC/C(C)=N/Nc1nc(-c2cc3cccc(OC)c3oc2=O)cs1	n	53	47	n	u	n
Cc1ccc(N2C(=O)C(CC(=O)Nc3cccc(F)c3)N(CCc3ccccc3F)C2=O)cc1 (stereo not given)	x	x	x	x	x	n
Cc1ccccc1CN1CCc2nc(Nc3ccc4c(c3)OCCO4)ncc2C1	x	x	x	x	x	n
CC1=NN(C(=O)c2cccnc2)C(O)(C(F)(F)F)C1 (stereo not given)	n	n	n	n	n	n
Cc1ccc(C(=O)NC(=S)NCc2ccco2)cc1	n	n	35	n	n	n
Cc1c(C(=O)Nc2cccc(Cl)c2)c2ccccn2c1CCc1ccncc1	n	37.1	n	n	n	n
CC(C)CC(N)C(=O)NC(C)C(=O)O (stereo not given)	x	x	x	n	x	x
CC(Cc1cccs1)NC(=S)Nc1ccc(Cl)cc1 (stereo not given)	n	45	21	n	n	n
CN1CCCC2(CCN(C(=O)c3cccn3C)CC2)C1	x	x	x	n	x	n
O=C(CCCOc1ccc(Cl)cc1Cl)Nc1cccnc1	n	n	n	n	n	n
COc1cccc(NC(=O)NCCC2=CCCCC2)c1	n	74	19	n	n	n
COc1cc2ccccc2cc1C(=O)Nc1ccc(Cc2ccncc2)cc1	n	n	n	n	n	n
COc1ccc(-c2cc(-c3ccccc3)n[nH]2)c(O)c1	u	82	32	n	n	n
O=C(c1cc(-c2ccc(Cl)cc2Cl)on1)N1CCN(C(=O)c2ccco2)CC1	n	n	n	x	n	n
SMILES	RE007 growth inh	Shiga toxin inh	Cycloheximide cs	FBPA Giardia inh	LmPK inh	Tb PYK inh
CCN(CC)Cc1c(NC(=O)c2ccc(OC)cc2)sc2c1CCCC2	x	x	x	x	x	n
Cc1ccccc1-c1nc2cc(Cl)ccc2c(=O)o1	x	n	n	n	n	n
Cc1cccc(N2CCc3c2nc2ccccc2c3N)c1	n	26.9!	16.7!	u	n	n
Cc1cnc(CNc2nc(-c3ccc(C(=O)N(C)C)cc3)nc3ccccc23)cn1	x	x	x	n	x	x
Cc1sc2nc3n(c(=O)c2c1C)Cc1ccccc1-3	x	77	34	n	u	x
CCn1nc(-c2ccccc2)c(-c2ccccc2)c(C(=O)Nc2ccc(S(N)(=O)=O)cc2)c1=O	x	x	x	x	x	n
COc1ccc(/C=C\C(=O)NCC(=O)N/N=C/c2ccc(O)cc2O)cc1	n	n	n	n	n	n
Cc1cccc(OCCOc2ccccc2C=C(C#N)C#N)c1	n	n	19.1	n	n	n
O=C(c1ccc(Oc2ccccc2)cc1)c1nc2c(n1O)CCCC2	u	n	21	n	n	n
OC1(c2ccccc2F)CCN(Cc2nnc(-c3ccccc3)o2)CC1	n	n	20	n	n	n
CCCCCCOc1ccc(/C(N)=N/O)cc1	n	61	44	n	n	n
COc1cccc(NC(=O)c2ccc3nsnc3c2)c1	n	77.8	28.3	n	n	n
COC(=O)N1C(=O)[C@](CC(C)C)(c2ccccc2)N1C(=O)OC	n	n	14.8	n	n	n
CCCCn1cnc2sc(-c3ccccc3)cc2c1=O	n	98	38	n	n	n
Cc1ccc2nc3c(cc(C#N)c(=O)n3-c3nnc(SCc4ccc(F)cc4)s3)c(=O)n2c1	x	x	x	x	x	n
Cc1ccc(CCNC(=O)CCS(=O)(=O)c2cc3c(cc2Cl)NC(=O)CO3)cc1	x	x	x	x	x	n
Cc1cc(N2C(=O)C(O)=C(C(=O)c3cc4ccccc4o3)C2c2ccc(Cl)cc2)no1 (stereo not given)	n	n	n	x	n	n
COc1ccc(C2(CNC(=O)/C=C/c3ccco3)CCCC2)cc1OC	n	n	n	n	n	u
COc1ccc(C)cc1NC(=O)NCc1ccc2c(c1)CCN2C(=O)c1ccccc1	x	x	x	x	x	n
COc1ccccc1OCC(=O)N1CCN(c2ccccc2OC)CC1	n	n	n	n	n	n
CC(=O)c1cccc(NC(=O)c2csc3c2CCCCC3)c1	n	55	37	n	n	n
O=C(/C=C/c1ccoc1)c1ccccc1O	n	97	44	n	n	n
CC(C)c1ccc(NC(=O)c2ccc3c(c2)CCCN3S(C)(=O)=O)cc1	x	x	x	x	x	n
COc1ccc(/C=C/c2cc(C(=O)O)c3ccccc3n2)cc1	u	n	15	n	11µM	n
O=C(Cn1ncn2c(cc3ccccc32)c1=O)NCc1ccc(F)cc1	x	x	x	x	x	n
N#Cc1ccccc1-c1cncnc1NCc1cccnc1	x	x	x	n	x	x
C/C(=N\NC(=O)c1cc(C)nc2ccccc12)c1cccs1	n	n	n	n	n	n
Cc1cc(C(=O)NCCC(c2ccccc2)c2ccccc2)c(C)o1	n	n	26	n	n	n
COCCNC(=O)/C(C#N)=C/c1ccc(N2CCOCC2)o1	n	n	n	n	n	n
CN1C(=O)C2(c3ccccc31)N(C)CC(c1ccccc1)C21SC(=S)N(Cc2ccco2)C1=O (stereo not given)	n	n	n	n	n	n
